# nsP2pro inh: blocks chikungunya virus nsP2 protease peptide cleavage | Q8JUX6 | Potency, µM (doses to about 24.9 µM), without a hit: at the top dose activity change, negative = inhibition, hits mostly inhibitors | actives 1.1% (n = 31,000) | FRET peptide cleavage, nsP2pro, fluorescence 1 h; note: nearly all actives have a fitted effect of over 60% in size
#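 FRET cleavage of 2.5 uM peptide 2 by 150 nM CHIKV protease domain at pH 8.0 (Tris, Tween 20). Compounds at 7 concentrations (up to 25 uM) preincubated 15 min. Fluorescence read after 1 h at room temperature.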
# CHIKV nsP2 cell: inhibits CHIKV nsP2 protease in cells; shares compounds with nsP2pro inh; cell-based CHIKV nsP2 protease reporter assay; Potency, µM (titrated, usually from 51.1 µM), for the others: at the highest dose activity change, negative = inhibition, actives largely listed as inhibitors; actives 10% (n = 450); note: nearly all actives have a fitted effect of over 70% in size
# CHIKV NSP2 FL: full-length CHIKV NSP2 protease inhibition, selectivity; shares compounds with nsP2pro inh; Full-length CHIKV NSP2 protease enzymatic counterscreen; Potency, µM (top dose mostly 50.7 µM), without a hit: at the top dose activity change, negative = inhibition, actives largely listed as inhibitors; actives 39% (n = 410); note: nearly all actives have a fitted effect of over 65% in size
# Furin counter: selectivity counter-screen for CHIKV nsP2 protease inhibitors: human furin | Potency, µM (doses to about 50.6 µM), without a hit: top-dose activity change, negative = inhibition, usual class: inhibitors | AID 1964102 | shares compounds with nsP2pro inh | Recombinant human furin enzymatic counterscreen, fluorogenic substrate | actives 6% (n = 410)
# NS23 peptide cs: blocks CHIKV nsP2 protease cleavage of endogenous NS2/3 peptide. shares compounds with nsP2pro inh. Purified CHIKV nsP2 protease, endogenous NS2/3 peptide cleavage. Potency, µM (doses to about 51 µM), for the others: at the top dose activity change, negative = inhibition, most hits filed as inhibitors. actives 34% (n = 410); note: nearly all actives have a fitted effect of over 55% in size
# Papain counter: inhibits papain in a CHIKV nsP2 protease selectivity counterscreen | purified papain protease activity, enzymatic inhibition | Potency, µM (highest dose often 51 µM), without a hit: at the highest dose activity change, negative = inhibition, actives largely listed as inhibitors | actives 5% (n = 410) | AID 1964104 | shares compounds with nsP2pro inh
# Target sequence (P00784 whole entry, looked up): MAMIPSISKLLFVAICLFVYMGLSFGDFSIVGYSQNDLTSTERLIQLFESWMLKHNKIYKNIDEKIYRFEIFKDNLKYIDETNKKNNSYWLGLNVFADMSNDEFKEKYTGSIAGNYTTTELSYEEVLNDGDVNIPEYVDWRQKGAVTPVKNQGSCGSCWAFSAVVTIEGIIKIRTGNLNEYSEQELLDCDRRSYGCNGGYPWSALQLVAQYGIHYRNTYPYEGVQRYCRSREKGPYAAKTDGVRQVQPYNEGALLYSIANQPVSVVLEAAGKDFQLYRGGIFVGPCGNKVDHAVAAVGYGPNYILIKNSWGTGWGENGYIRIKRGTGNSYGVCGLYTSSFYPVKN
# nsP2pro confirm: CHIKV nsP2 protease inhibition, confirmatory qHTS; shares compounds with nsP2pro inh; CHIKV nsP2 protease enzymatic activity, qHTS; Potency, µM (doses to about 25.5 µM), for inactives: top-dose activity change, negative = inhibition, usual class: inhibitors; actives 43% (n = 410); AID 1964105; note: nearly all actives have a fitted effect of over 75% in size
# HCV NS3 4A cs: selectivity counter-screen for CHIKV nsP2 protease inhibitors: HCV NS3/4A; shares compounds with nsP2pro inh; HCV NS3/4A protease biochemical counterscreen; Potency, µM (doses to about 50.9 µM), usual class: inhibitors; actives 20% (n = 410); AID 1964106; note: nearly all actives have a fitted effect of over 55% in size
# An asterisk follows results filed as active; i = inactive; ? = inconclusive; [ ] = dose if it differs, or a comment. The entries come from a sample that favours hits as a whole. Calls come from the whole dose curve. % is set by controls: 0 for no effect and ±100 for the full control effect; potency is the fitted concentration of half-maximal effect.
SMILES,nsP2pro inh,others
O=C(O)c1ccc(C(=O)O)cc1,-19.6%,
CCOC(=O)c1ccccc1C(=O)OCC,3.8%,
Cc1ccnc(NC(=S)N2CCc3ccccc3C2)c1,-6.6%,
CCOc1cc(S(=O)(=O)n2ccnc2C(C)C)ccc1Cl,8.91µM*,CHIKV nsP2 cell=-1.7%;CHIKV NSP2 FL=16.3µM*;Furin counter=-4.6%;NS23 peptide cs=?;Papain counter=-5.8%;nsP2pro confirm=?;HCV NS3 4A cs=9.19µM*
C=C1C2CCC3C(CCC4[C@@]3(C)CCC[C@@]4(C)C(=O)O)(C2)[C@@H]1OC(=O)/C(C)=C\C (stereo partly specified),1.36µM*,CHIKV nsP2 cell=5.6%[17.6 µM];CHIKV NSP2 FL=15.5%[17.3 µM];Furin counter=-13.2%[17.3 µM];NS23 peptide cs=10.7%[17.2 µM];Papain counter=-20.9%[17.2 µM];nsP2pro confirm=-19.9%[8.62 µM];HCV NS3 4A cs=i
C=C1C[C@]23C[C@H]1CC[C@H]2[C@@]1(C)CCC[C@@]2(C)C(=O)O[C@@H]([C@@H]3O)[C@@H]12,-13.5%,
COC(=O)c1cccc(-n2c(CCC(=O)O)ccc2-c2cccs2)c1,8.91µM*,CHIKV nsP2 cell=2.1%
Nc1c(-c2ccccc2)nc(Cl)c2c(O)n[nH]c(=O)c12,9.88µM*,CHIKV nsP2 cell=-1.8%;CHIKV NSP2 FL=-4.5%;Furin counter=-7.2%;NS23 peptide cs=i;Papain counter=24.1%;nsP2pro confirm=-6.7%;HCV NS3 4A cs=i
COc1ccc(-c2nc3cc(C(=O)NCC(C)C)ccc3o2)cn1,-0.7%[39.2 µM],
Cc1cc(C)nc(NC(=S)N2CCN(c3ccccc3C#N)CC2)c1,1.9%,
Cc1ccnc(NC(=S)N2CCC(c3cccc(C(F)(F)F)c3)CC2)c1,2.0%,
COc1c(C(C)C)c(O)c(O)c2c1C(OC)[C@H]1OC(=O)[C@@]23CCCC(C)(C)[C@H]13 (stereo partly specified),-5.0%,
Cc1ccc(C)c(N2CCN(C(=O)Cn3ncc4ccsc4c3=O)CC2)c1,-19.2%,
Cc1cnc(NC(=O)c2ccc(-c3cccc([N+](=O)[O-])c3)o2)s1,-4.9%,
CCOc1ccccc1C(=O)NCc1coc(-c2ccc(OC(F)F)c(OC(C)C)c2)n1,-7.5%,
COC1=Cc2c(nc3n(c2=O)C(C)C(=O)NC3(O)C(C)C)OC=C1 (stereo unspecified),?,CHIKV nsP2 cell=-3.7%[33.5 µM];CHIKV NSP2 FL=-0.1%[33.5 µM];Furin counter=-12.8%[33.5 µM];NS23 peptide cs=-23.1%[33.5 µM];Papain counter=-12.7%[33.5 µM];nsP2pro confirm=?;HCV NS3 4A cs=i
Cc1noc(C)c1S(=O)(=O)N1CCC2(C1)C(=O)N(c1ccccc1)c1ccccc12 (stereo unspecified),2.9%,
COc1ccc(-c2cccc(C(=O)NC3CCOCC3)c2)nn1,i,
O=C(Nc1ccc2c(N3CCOCC3)ncnc2c1)c1cccc(Cl)c1,i,
Cc1cc(C)nc(NC(=S)N2CCN(c3ccc(C(F)(F)F)cc3[N+](=O)[O-])CC2)c1,-0.5%,
Nc1nc2c(s1)CCN(Cc1ccc(Cl)cc1)CC2,8.81µM*,CHIKV nsP2 cell=105.4%;CHIKV NSP2 FL=4.2%;Furin counter=7.0%;NS23 peptide cs=-16.7%;Papain counter=-11.6%;nsP2pro confirm=?;HCV NS3 4A cs=i

# Assay outcomes (PubChem)
